Data reported in PubChem BioAssay (NCATS).
Results filed as inconclusive are left out. The source made the active and inactive calls. Unless noted, the call rests on the fitted dose curve; in most records, active means well fitted inhibition curve with a large enough effect; inconclusive means small, poorly fitted or top-dose-only effect; inactive means flat fitted curve, though single readings scatter.

Columns and labels:
AA1029 = assay: qHTS profiling for inhibitors of Plasmodium falciparum proliferation (AID 504749); further: nearly all actives have a fitted effect of over 60% in size; settings: P. falciparum in erythrocytes, SYBR Green DNA, 72 h; series mostly up to 28.7 µM
In short: (§1)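 Parasite proliferation within erythrocytes, 72 h exposure. Endpoint: SYBR Green I fluorescence after overnight lysis at room temperature. Controls: 0.29 uM artemisinin, DMSO.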

CP185 = assay: as above; settings: P. falciparum in erythrocytes, SYBR Green DNA, 72 h; series mostly up to 28.7 µM
In short: as §1

CP194 = assay: as above; settings: P. falciparum in erythrocytes, SYBR Green DNA, 72 h; series mostly up to 28.7 µM
In short: as §1

CP215 = assay: as above; settings: P. falciparum in erythrocytes, SYBR Green DNA, 72 h; series mostly up to 28.7 µM
In short: as §1

CP238 = assay: as above; settings: P. falciparum in erythrocytes, SYBR Green DNA, 72 h; series mostly up to 28.7 µM
In short: as §1

CP256 = assay: as above; settings: P. falciparum in erythrocytes, SYBR Green DNA, 72 h; series mostly up to 28.7 µM
In short: as §1

CP265 = assay: as above; settings: P. falciparum in erythrocytes, SYBR Green DNA, 72 h; series mostly up to 28.7 µM
In short: as §1

CP266 = assay: as above; settings: P. falciparum in erythrocytes, SYBR Green DNA, 72 h; series mostly up to 28.7 µM
In short: as §1

CP268 = assay: as above; settings: P. falciparum in erythrocytes, SYBR Green DNA, 72 h; series mostly up to 28.7 µM
In short: as §1

CP286 = assay: as above; settings: P. falciparum in erythrocytes, SYBR Green DNA, 72 h; series mostly up to 28.7 µM
In short: as §1

CP291 = assay: as above; settings: P. falciparum in erythrocytes, SYBR Green DNA, 72 h; series mostly up to 28.7 µM
In short: as §1

CP305 = assay: as above; settings: P. falciparum in erythrocytes, SYBR Green DNA, 72 h; series mostly up to 28.7 µM
In short: as §1

DFO2036 = assay: as above; settings: P. falciparum in erythrocytes, SYBR Green DNA, 72 h; series mostly up to 28.7 µM
In short: as §1

JCK = assay: as above; settings: P. falciparum in erythrocytes, SYBR Green DNA, 72 h; series mostly up to 28.7 µM
In short: as §1

N140 = assay: as above; settings: P. falciparum in erythrocytes, SYBR Green DNA, 72 h; series mostly up to 28.7 µM
In short: as §1

PC15 = assay: as above; settings: P. falciparum in erythrocytes, SYBR Green DNA, 72 h; series mostly up to 28.7 µM
In short: as §1

TAB109 = assay: as above; settings: P. falciparum in erythrocytes, SYBR Green DNA, 72 h; series mostly up to 28.7 µM
In short: as §1

[1] = S16 Schwann cell PMP22 intronic element beta-lactamase assay (AID 624044; calls by dose curve; further: nearly all actives have a fitted effect of over 15% in size); settings: S16 rat Schwann cells, PMP22 element beta-lactamase FRET, 24 h; ratio activity, negative = inhibition: at 38.3 µM (top of the series)
In short: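 Rat S16 Schwann cells with beta-Lac driven by a PMP22 intronic element, compound-treated 24 h at 37 °C. LiveBLAzer FRET B/G read: 460 nm normalized to potassium clavulanate vs DMSO; 535 nm FRET as viability; concentration-effect curves classified.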

DIV17 = assay: qHTS profiling for inhibitors of Plasmodium falciparum proliferation (AID 504749); further: nearly all actives have a fitted effect of over 60% in size; settings: P. falciparum in erythrocytes, SYBR Green DNA, 72 h; series mostly up to 28.7 µM
In short: as §1

DIV30 = assay: as above; settings: P. falciparum in erythrocytes, SYBR Green DNA, 72 h; series mostly up to 28.7 µM
In short: as §1

Measured: Potency
Potency means the concentration at half of the fitted maximal effect.

COC(=O)C1C2CC3c4[nH]c5cc(OC)ccc5c4CCN3CC2CC(OC)C1OC (stereo not given)
inactive: AA1029 | CP185 | CP194 | CP215 | CP238 | CP256 | CP265 | CP266 | CP268 | CP286 | CP291 | CP305 | DFO2036 | JCK | N140 | PC15 | TAB109

Nc1nc(Cl)nc2c1ncn2[C@@H]1O[C@H](CO)[C@H](O)C1F (stereo not given in full)
inactive: AA1029 | CP185 | CP194 | CP215 | CP238 | CP256 | CP265 | CP266 | CP268 | CP286 | CP305 | DFO2036 | DIV17 | DIV30 | JCK | N140 | PC15 | TAB109
active: [1] 8.91 µM

CCCCC(=O)OC1CCC2C3CCc4cc(O)ccc4C3CC[C@]12C (stereo not given in full)
inactive: [1] | AA1029 | CP185 | CP194 | CP215 | CP238 | CP265 | CP266 | CP268 | CP286 | CP291 | CP305 | DFO2036 | DIV30 | JCK | TAB109
active: N140 11.2 µM

CC1(C)SC2[C@@H](N=CN3CCCCCC3)C(=O)N2[C@H]1C(=O)O (stereo not given in full)
inactive: [1] | AA1029 | CP185 | CP194 | CP238 | CP265 | CP266 | CP268 | CP286 | CP291 | CP305 | DFO2036 | DIV17 | DIV30 | JCK | N140 | PC15 | TAB109

C=C1/C(=C\C=C2/CCC[C@]3(C)[C@@H]([C@H](C)/C=C/[C@@H](O)C4CC4)CC[C@@H]23)C[C@@H](O)C[C@@H]1O
inactive: [1] | AA1029 | CP185 | CP194 | CP215 | CP238 | CP256 | CP266 | CP268 | CP286 | CP305 | DFO2036 | DIV17 | DIV30 | JCK | N140 | PC15 | TAB109

Oc1cc2cc(CCN3CCN(c4nsc5ccccc45)CC3)c(Cl)cc2[nH]1
inactive: [1] | AA1029 | CP185 | CP194 | CP215 | CP238 | CP256 | CP265 | CP266 | CP305 | DFO2036 | JCK

CN(C)CC[C@@](O)(c1ccccc1)c1ccccc1Cl
active: AA1029 4.47 µM | CP185 11.2 µM | CP194 7.57 µM | CP238 11.2 µM | CP256 5.62 µM | CP265 7.08 µM | CP268 13.5 µM | CP286 7.94 µM | DFO2036 8.91 µM | DIV17 6.75 µM | DIV30 10.7 µM | N140 4.47 µM | PC15 7.08 µM | TAB109 7.08 µM

C=C1CC[C@H](O)C/C1=C/C=C1\CCC[C@]2(C)[C@@H]([C@H](C)CCCC(C)(C)O)CC[C@@H]12
inactive: CP194 | CP266 | CP268 | CP291 | CP305 | JCK
active: AA1029 12.6 µM | DIV17 15.1 µM | DIV30 9.53 µM | N140 10 µM

CC[C@H]1OC(=O)[C@H](C)C(=O)[C@H](C)[C@@H](OC2O[C@H](C)C[C@H](N(C)C)[C@@H]2O)[C@@](C)(OC)C[C@@H](C)C(=O)[C@@H](C)C2N(CCCCn3cnc(-c4cccnc4)c3)C(=O)O[C@@]21C (stereo not given in full)
active: DIV17 13.5 µM
inactive: [1] | CP185 | CP194 | CP215 | CP238 | CP256 | CP265 | CP266 | CP268 | CP286 | CP291 | CP305 | DFO2036 | PC15

O=C(O)c1ccccc1-c1c2ccc(=O)cc-2oc2cc(O)ccc12
inactive: [1] | CP215 | CP266 | CP286 | CP291

NC(C(=O)O)C(O)c1ccc(O)c(O)c1 (stereo not given)
active: N140 12.6 µM
inactive: [1] | JCK | PC15

C=C1N[C@]2(C(=O)COC(C)=O)[C@@H](C[C@H]3[C@@H]4CCC5=CC(=O)C=C[C@]5(C)[C@H]4[C@@H](O)C[C@@]32C)O1
inactive: [1] | CP256 | CP265 | CP266 | DIV17 | JCK | N140 | PC15 | TAB109

CCN(CC)CCOCCOC(=O)C(CC)(CC)c1ccccc1 (tested in a mixture with another compound)
inactive: JCK | TAB109
active: CP256 5.62 µM | CP265 1.12 µM | CP305 8.49 µM | DIV17 1.51 µM

C=C1CC2C3C=C(C)C4=CC(=O)CCC4(C)C3CCC2(C)[C@@]1(OC(C)=O)C(C)=O (stereo not given in full)
inactive: CP185 | CP238 | CP265 | DFO2036 | JCK | N140 | PC15 | TAB109

O=C(NC(CO)C(O)c1ccc([N+](=O)[O-])cc1)C(Cl)Cl (stereo not given)
active: CP256 11.2 µM | CP291 3.01 µM
inactive: [1] | CP194 | DIV17 | DIV30 | JCK | PC15

C=C1CC[C@H](O)C/C1=C/C=C1\CCC[C@]2(C)[C@@H]([C@H](C)CC[C@@H](O)C(C)(C)O)CC[C@@H]12
active: DIV17 13.5 µM | DIV30 13.5 µM | N140 8.91 µM
inactive: [1] | CP215 | CP266 | CP268 | CP286 | CP305

COc1ccc(CC(C)NCC(O)c2ccc(O)c(NC=O)c2)cc1 (stereo not given)
inactive: [1]

C[C@@H]1CC2[C@@H]3C[C@H](F)C4=CC(=O)C(Cl)=C[C@]4(C)[C@@]3(F)[C@H](O)C[C@]2(C)[C@@]1(O)C(=O)CO (stereo not given in full)
inactive: CP194 | CP215 | CP256 | CP265 | CP266 | CP268 | CP286 | CP291 | CP305 | DFO2036 | DIV30 | JCK | PC15

C=C1CCC(O)C/C1=C/C=C1\CCC[C@]2(C)[C@@H]([C@H](C)/C=C/[C@H](C)C(C)C)CC[C@@H]12 (stereo not given in full)
inactive: [1] | AA1029 | CP194 | CP215 | CP238 | CP266 | CP268 | CP286 | CP291 | CP305 | DIV17 | DIV30
active: JCK 0.708 µM

Cc1cc(O)c2c(c1)OC1(C)CCC3C(C)(C)CCCC34COC2C14 (stereo not given)
inactive: [1] | CP238 | CP256 | CP286 | CP291
active: AA1029 10 µM | DIV17 15.1 µM | N140 12.6 µM

CCC1OC(=O)C[C@@H](O)[C@H](C)[C@@H](OC2OC(C)CC(N(C)C)C2O)[C@@H](CC=O)C[C@@H](C)C(=O)/C=C/[C@]2(C)OC2C1C (stereo not given in full)
inactive: [1] | JCK | PC15
active: CP185 2 µM | CP256 2.24 µM | CP286 1.12 µM | TAB109 0.794 µM

CC1=C(/C=C/C(C)=C\C=C\C(C)=C\C=C\C=C(C)\C=C\C=C(C)\C=C\C2=C(C)C[C@@H](O)CC2(C)C)C(C)(C)C[C@H](O)C1
inactive: CP185 | CP194 | CP215 | CP238 | CP256 | CP265 | CP268 | CP291 | CP305
active: AA1029 12.6 µM | CP286 11.2 µM | DIV17 13.5 µM | N140 7.08 µM

Cc1cncc(C(=O)O)[n+]1[O-]
inactive: CP194 | CP215 | CP268 | CP286 | CP291 | CP305 | DIV17 | DIV30 | JCK | PC15

CCOc1ccccc1O[C@@H](c1ccccc1)[C@@H]1CNCCO1
inactive: [1] | CP185 | CP215 | CP266 | CP268 | CP291 | CP305 | DFO2036
active: AA1029 5.62 µM | DIV17 1.9 µM | DIV30 6.75 µM
